This is a sample that favours compounds with a hit; in the whole collection about 4.8% have one here.
hgDAF12 agonist – hgDAF-12 agonism, primary luciferase screen; AID 687014; HEK293 GAL4-hgDAF12 UAS-luciferase reporter, agonist luminescence; normalized to butyrate control; actives 1.8% (n = 370,000); activation, % at 6.8 µM;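 active = activation above a cutoff set at the mean of all screened compounds plus 3 SD, cut at about 10% in these data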;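 also: 0% = DMSO wells and 100% = sodium butyrate wells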
DAX1 inh-1 – inhibitors of human orphan nuclear receptor DAX1 (NR0B1). P51843. HEK293 Gal4-DAX1 luciferase reporter, luminescence. inhibition, % at 6.75 µM. actives 0.99% (n = 340,000);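 active = inhibition above the mean over all tested compounds plus 3 SD, cut at about 4.2% in these data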;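 also: 0% = DAX1-transfected cells with DMSO and 100% = empty-vector control cells with DMSO; inhibition shows as a rise in luminescence from relieved DAX1 repression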
Target sequence (P51843 207-470 limits assumed): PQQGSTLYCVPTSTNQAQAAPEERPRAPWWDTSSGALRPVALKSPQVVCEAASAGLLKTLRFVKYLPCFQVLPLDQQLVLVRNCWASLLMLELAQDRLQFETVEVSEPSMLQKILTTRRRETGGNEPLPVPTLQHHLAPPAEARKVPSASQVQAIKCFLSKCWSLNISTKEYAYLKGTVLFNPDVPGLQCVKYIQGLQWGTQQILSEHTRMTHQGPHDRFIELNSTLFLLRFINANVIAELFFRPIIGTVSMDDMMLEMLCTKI
DAX1 inh-2 – blocks DAX1 repression of SF-1 activated StAR promoter | inhibition, % at 6.8 µM | actives 1.1% (n = 370,000) | HEK293T StAR-luciferase reporter, SF-1/DAX-1 repression relief;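 active = inhibition above the mean over all tested compounds plus 3 SD, cut at about 3.6% in these data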;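 also: 0% = DAX-1 cells with DMSO and 100% = cells lacking DAX-1 with DMSO; higher inhibition means more luminescence from relief of DAX-1 repression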
ssDAF-12 act – activates DAF-12 receptor from parasite S. stercoralis. activation, % at 6.8 µM. HEK293 ssDAF-12/GRIP1 lit1-tk-luc reporter, luminescence; % of 3 µM dafachronic acid response. actives 1% (n = 370,000);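 active = activation above the mean over all tested compounds plus 3 SD, cut at about 0.9% in these data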;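 also: 0% = DMSO-only wells and 100% = 3 µM delta7-dafachronic acid wells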
SMARCA2 act – increases SMARCA2 function in MMTV reporter cells; MG213 cells, MMTV-luciferase reporter, dexamethasone, overnight; activation, % at 9.1 µM; actives 1% (n = 370,000); AID 652017; in the data active = activation above about 7.8%;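 also: 0% = vehicle wells and 100% = reference activator wells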
hcDAF-12 act – H. contortus DAF-12 activation, primary screen; HEK293 hcDAF-12 lit1-tk-luc reporter, luminescence; 0% DMSO, 100% Δ7-dafachronic acid; activation, % at 6.8 µM; actives 1.4% (n = 370,000);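 active = activation above the mean of all tested compounds plus 3 SD, cut at about 5.5% in these data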;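 also: 100% = response to 3 µM Δ7-dafachronic acid high control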
Numbers without * were called inactive; x = no result given.

SMILES	hgDAF12 agonist	DAX1 inh-1	DAX1 inh-2	ssDAF-12 act	SMARCA2 act	hcDAF-12 act
COc1ccc(OC)c2sc(N3CCc4ccccc4C3)nc12	1	-1	-1	-1	1	0
COc1cccc(-c2cc(C(=O)NCC3CCCO3)on2)c1 (stereo not drawn)	11*	1	1	0	1	4
COc1ccccc1N1CCN(C(=O)c2cc3cc(F)ccc3[nH]2)CC1	2	-1	0	0	-3	5.8*
C=CCc1c(C)nc2c(-c3ccccc3)cnn2c1N1CCOCC1	10	4	3	0	4	5.6*
COc1cccc(N2CCN(C(=O)c3ccc4nc(N5CCC(C)CC5)sc4c3)CC2)c1	12*	x	1	-1	1	1
COc1ccc(Cc2c(-c3ccc(C#N)cc3)nc3c4ccccc4ccn23)c(C)c1	5	x	-1	-1	-1	2
COC(=O)[C@]12C[C@H](CC(=O)NCc3ccc(C)o3)C(=O)N(Cc3ccc4c(c3)OCO4)C1=C[C@H](C(C)(C)C)O[C@@H]2C	0	x	-1	-1	-5	-3
O=C(Nc1ccccc1)Nc1ccc(Br)c(Cl)c1	12*	-1	0	-1	-1	6.5*
Cc1cccc(-c2nsc(SCC(=O)N3CCCC3)n2)c1	13*	2	3	0	6	2
COC(=O)C/C(C)=N/Nc1ccc(S(=O)(=O)N2CCCC2)cc1[N+](=O)[O-]	-4	4.5*	0	-1	-4	-2
O=C(Nc1cccc(Cl)c1)c1ccccc1NC(=O)C1CCCCC1C(=O)O (stereo not drawn)	11*	1	0	0	3	2
Cc1cc2ncc(-c3ccc(Cl)cc3)c(N)n2n1	8	1	4.0*	0	3	0
O=C(CNSc1ccc([N+](=O)[O-])cc1[N+](=O)[O-])OCc1ccccc1	0	x	2	0	0	0
Cc1cccc(C(=O)CC(=O)c2cc(Cl)ccc2O)c1	x	1	x	x	x	x
CN(C(=O)CCNC(=O)Cn1cnc2ccccc2c1=O)c1ccc(F)cc1	3	4.8*	0	-1	-2	-2
COC(=O)CN1CCN(C(=O)c2csc(-c3ccccc3)n2)CC1	1	x	0	-1	4	-1
CCOC(=O)[C@]12CCCCC/C=C\1N(CCc1ccc(Cl)cc1)C(=O)[C@H]2CC(=O)N1CCCC1	-2	x	-4	-1	-3	-3
COc1ccc(-n2cc(-c3ccccc3)[nH]c2=S)cc1	7	1	0	0	7	1
C[C@@H]1CN([C@@H](C)CO)C(=O)CCCn2cc(nn2)CO[C@H]1CN(C)C(=O)Nc1ccc(N2CCN(C)CC2)cc1	-1	x	-1	-1	-3	-2
CC(=O)c1cc(-c2cc(C(F)(F)F)cc(C(F)(F)F)c2)c(=O)n2c1CCC2	-3	x	0	-2	0	3
Cc1ccc(S(=O)(=O)NC(=O)c2cc(C)n(CC(c3ccccc3)N(C)C)c2C)cc1 (stereo not drawn)	0	5.5*	-1	-1	-2	0
Clc1ccc(C2Nc3ccccc3-n3cccc32)cc1 (stereo not drawn)	3	1	-1	1.1*	1	5
Nc1ccc(C(=O)N/N=C/c2sc(N3CCOCC3)nc2-c2ccccc2)cc1	-4	0	-1	-2	1	2
Cc1scc(C(=O)N/N=C/c2ccc(OC(C)C)cc2)c1C	5	2	0	0	1	1
CCCCN(C(=O)c1oc2ccc(OCC)cc2c1C)c1c(N)n(CC(C)C)c(=O)[nH]c1=O	0	0	4.2*	-1	-2	2
SMILES	hgDAF12 agonist	DAX1 inh-1	DAX1 inh-2	ssDAF-12 act	SMARCA2 act	hcDAF-12 act
COc1cccc(OC)c1C(=O)NC(=S)NNC(=O)[C@H]1C[C@@H]1c1ccccc1	3	0	0	1.7*	1	-1
Cc1cc(NC(=O)COc2cc(F)cc(F)c2)n(-c2ccccc2)n1	3	x	-2	-2	5	-2
CC(C)[C@H](NC(=O)[C@@H]1Cc2c([nH]c3ccccc23)C2c3ccccc3C(=O)N21)C(=O)N1CCC[C@@H]1C(=O)O (stereo partly drawn)	1	4	-1	0	3	5.7*
CCOc1ccc(S(=O)(=O)N(CC(=O)O)c2ccc(C)cc2)cc1	0	0	0	-2	3	0
COC(=O)C1=C(C)N(Cc2cccc(C(F)(F)F)c2)C(=NCc2cc(OC)c(OC)c(OC)c2)NC1c1cccc(F)c1 (stereo not drawn)	0	x	1	-1	-1	0
Cc1[nH]n(-c2ccccc2)c(=O)c1C=NCC1CCCO1 (stereo not drawn)	3	-1	1	1.0*	1	1
NS(=O)(=O)c1ccc(NC(=O)c2cccc3cc4ccccc4nc23)cc1	1	-1	-3	0.9*	1	-3
COC(=O)[C@]12C[C@H](CC(=O)NCCCN3CCCC3=O)C(=O)N(Cc3ccc(Cl)cc3Cl)C1=C[C@H](C(C)C)O[C@@H]2C1CC1	0	x	0	-1	-2	-5
O=C(NC1=N[C@@]2(C=C3CCCCC3n3c(=O)n(-c4ccccc4)c(=O)n32)CN1Cc1ccccc1)c1ccccc1 (stereo partly drawn)	0	x	-2	-2	-3	-1
C=CCn1c(SCC(=O)Nc2ccccc2OC)nc2c([nH]c3ccccc32)c1=O	4	0	-1	0	3	5.9*
Cc1occc1C(=O)Nc1ccc2c(c1)OCO2	6	1	1	0	-1	1
Clc1ccc(-c2nc(-c3ccncc3)no2)c(Cl)c1	8	4.9*	0	-1	-1	1
O=C(Cn1nnc(-c2ccc(N3CCOCC3)cc2)n1)c1cccc(F)c1	-1	x	-1	-1	-6	-2
O=C(N/N=C/c1cccnc1)c1ccc2c(c1)OCCO2	11*	1	1	-1	4	2
Cc1cccc(N2CCN(C(=O)c3cc4c(=O)n(C)c5ccccc5c4n3C)CC2)c1C	-2	-1	1	1.9*	-1	-2
C=CCN(C(=O)[C@@H](CCCC)[C@@H](O)c1ccc(C(C)=O)cc1)c1ccccc1	4	x	-1	-1	-2	-1
CN(c1cccc(Cl)c1)S(=O)(=O)c1cccc(C(=O)Nc2nc3ccccc3[nH]2)c1	-5	-3	-2	-3	-2	-4
Nc1ccc2c(=O)[nH][nH]c(=O)c2c1	3	-1	-1	0	-1	-2
OC(c1ccc(F)cc1)c1ncc(-c2ccc3ccccc3c2)[nH]1 (stereo not drawn)	11*	x	1	-1	7	3
C[C@H]1[C@@H](NCC2CCCCC2)CC[C@@]23CCCN2C(=O)CCC[C@@H]13	2	x	x	-2	x	2

Screening data: PubChem BioAssay, The Scripps Research Institute Molecular Screening Center
